The values that follow come from PubChem BioAssay (NCI).

“And” between values parts separate entries of the source, which are not always exact repeats. Equal values may be shown once. About 83,000 compounds went through this panel and 20% of them were active in at least one assay; those are over-represented in the sample as a whole.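 Values shown are percent growth following 48 h exposure of cells in 96-well plates to a single concentration of compound; below 10 was considered active.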 The source made the active and inactive calls.

The subject of the assay is MDA-MB-468 breast. The assay can be described thus: NCI-60 one-dose screen, 48 h (100 = growth as untreated, 0 = no growth, -100 = all killed). The conditions noted are these: 10 µM unless noted.
With `C#CCNC(=S)N/N=C(\C)c1ccccn1`, the growth was -31.4% (active).
For `CCCCCN1C(=O)/C(=c2\sc3n(c2=O)C2C(NN=3)N(CC)C(=O)N2CC)c2cccc(C)c21` (centres undefined) the value was 34.5% (inactive); for `COc1ccc(-c2cc(-c3nnc(SC/C(=N\O)c4ccccc4)n3-c3ccccc3)c3ccccc3n2)cc1`, 107% (inactive).
For `COCCOCCOCc1n(Cc2ccc3ccccc3c2)c2ccccc2[n+]1Cc1ccc2ccccc2c1` the value was -20.6% (active); for `Oc1c(I)cc(I)cc1CN(Cc1ccccn1)Cc1ccccn1`, 8.74% (active); for `Cc1nc(NC(=O)N2CCC[C@H]2C(N)=O)sc1-c1ccnc(C(C)(C)C(F)(F)F)c1`, 6.59% (active).
Regarding `C=C1C(=O)O[C@H]2[C@H]1CC/C(COC(=O)NCc1cc3ccccc3[nH]1)=C\CC[C@@]1(C)O[C@@H]21`, the growth was 19.3% (inactive).
Take `O=C(Nc1ncc(Cc2ccccc2)s1)c1ccc2c(c1)OCCCO2`: the growth is 7.91% (active).
The figure for `Oc1ccc(CSc2nnc(-c3ccc(Cl)cc3)n2-c2ccccc2)c2cccnc12` is 14.5% (inactive); for `COc1ccc(-c2nc(-c3nc4ccc(C)cc4[nH]3)c3ccccn23)cc1` it is 45.4% (inactive); for `COc1ccc(C2C=C(c3ccc(N)cc3)N=C3SC=CN32)cc1OC` (centres undefined) it is 101% (inactive).
Take `C=CCn1c(SCC(=O)Nc2cccc(C(=O)/C=C/c3ccccc3Cl)c2)nc2ccccc2c1=O`: the growth was 98.1% (inactive).
For `CCOC(=O)c1n[nH]n2c1nc(=O)c1cnn(C)c12` the value was 113% (inactive); for `CC(=O)N1CCN(CCNC(=O)n2cc(-c3ccncc3)c(-c3ccc(O)c(Cl)c3)n2)CC1`, 112% (inactive).
The figure for `COc1ccc(/C=C(/C(=O)c2ccc(Cl)cc2)C(=O)C(F)(F)F)cc1` is 99.7% (inactive).
The figure for `CCN1CCN(S(=O)(=O)c2oc(-c3ccc(Cl)cc3)nc2C#N)CC1` is 24% (inactive); for `CC(C)[C@H]1COC(=O)N1[C@@H]1C(=O)N([C@@H](CCC(=O)N2CCN(C3CCCC3)CC2)C(=O)N[C@@H]2CCCc3ccccc32)[C@@H]1/C=C/c1cccc(Br)c1` it is -21.6% (active).
On to `Cn1cc(-c2nonc2-c2c[nH]c3ccc(F)cc23)c2cc(Br)ccc21`, for which the growth is 58.7% (inactive).
For `CC1Cc2cc(F)ccc2-n2cccc21` (centres undefined), the growth was 136% (inactive).
For `O=C(C(=Cc1ccccc1)C(=O)c1ccccc1)c1ccccc1` the value was 63.4% (inactive) and 89.4% (inactive); for `CCOC(=O)c1c(NC(=O)c2cccc(C(F)(F)F)c2)sc2cc(O)ccc12`, 85.4% (inactive); for `COC(=O)[C@@H](OC)[C@@H]1Cc2cc3cc(OC4CC(OC5CC(O)C(O)C(C)O5)C(O)C(C)O4)c(C)c(O)c3c(O)c2C(=O)[C@H]1OC1CC(OC2CC(OC3CC(C)(O)C(O)C(C)O3)C(O)C(C)O2)C(O)C(C)O1` (some centres undefined), -45.6% (active).
For `S=C1SCN(CCc2ccccc2)CN1CCc1ccccc1` the value was 9.02% (active); for `CC1(C)NC(=S)NC1=O`, 109% (inactive).
The figure for `CC1(C)[C@@H](O)CC[C@]2(C)[C@H]3CC[C@@H]4[C@H]5[C@H](C(=O)/C=C\c6ccncc6)CC[C@]5(O)CC[C@@]4(C)[C@]3(C)CC[C@@H]12` is 17.5% (inactive); for `CCC(c1ccc(OC)cc1)C(CC)c1ccc(OCC[N+](C)(C)C)cc1` (centres undefined) it is 19.3% (inactive).
Turning to `CCOC(=O)c1c(-c2ccc(O)cc2)c(C#N)c2c(C#N)c(N)nn2c1N`, the growth is 35.2% (inactive).
For `C=CCOc1cccc(/C=C2\SC(=Nc3ccc(O)cc3)NC2=O)c1` the value was -7.52% (active); for `c1ccc2nc(-c3ccc4ccccc4n3)ccc2c1`, 78.9% (inactive).
The figure for `Nc1ncnc2c1c(-c1ccc(Oc3ccccc3)cc1)nn2CC1SSCC1O` (centres undefined) is -24.8% (active).
The figure for `CCN(CC)CCNc1ccc(N=Nc2cnc3ccccc3c2)c2ccccc12` is -64.5% (active).
As for `CC1=C(SCCC(=O)OC(C[Se]C2=C(C)C(=O)c3ccccc3C2=O)C(=O)NCCCCCC(=O)OCc2ccccc2)C(=O)c2ccccc2C1=O` (centres undefined), the growth was 30.5% (inactive).
The figure for `O=C(NNc1nc2cc(F)ccc2n2c(CN3CCOCC3)ccc12)c1ccccc1` is -27.9% (active).
On to `CC(=O)OC[C@H]1OC(Sc2sc(C(=O)c3ccc(Br)cc3)c(N)c2-c2nc3ccccc3s2)[C@H](OC(C)=O)[C@@H](OC(C)=O)[C@@H]1OC(C)=O` (some centres undefined), for which the growth was 71.5% (inactive).
The figure for `Cc1cccc(OCC(O)CN2CCN(c3ccc(Cl)cc3)CC2)c1` (centres undefined) is 112% (inactive); for `NS(=O)(=O)c1ccc(C2C3=C(CCCC3=O)OC3=C2C(=O)c2ccccc2C3=O)cc1` (centres undefined) it is -47.4% (active).
For `O=C(C[n+]1cccc2ccccc21)c1ccc(O)c(O)c1` the value was 16.1% (inactive); for `O=C1/C(=C\c2ccc(F)cc2)CN(C(=O)c2ccccc2F)C/C1=C\c1ccc(F)cc1`, -74% (active); for `CCN(CC)c1ccc(C2=NN(C(C)=O)C(c3cc(OC)c(OC)c(OC)c3)C2)cc1` (centres undefined), 17% (inactive).
